Laboratory results taken from PubChem BioAssay (NCI).
The panel holds about 83,000 compounds, 20% with a hit somewhere; the sample as a whole holds those more often.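 Method: cells in 96-well plates; compound added at one concentration; 48 h incubation; percent growth measured; values under 10 scored active.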 Activity calls are given as the source filed them.

Columns and labels:
Assay in all cases: NCI-60 one-dose screen, 48 h (100 = growth as untreated, 0 = no growth, -100 = all killed)
Conditions in all cases: 10 µM unless noted
HCT-15 colon = tested on: HCT-15 colon
HT29 colon = tested on: HT29 colon
SNB-75 CNS = tested on: SNB-75 CNS
SNB-19 CNS = tested on: SNB-19 CNS
U251 CNS = tested on: U251 CNS
PC-3 prostate = tested on: PC-3 prostate
SK-MEL-5 melanoma = tested on: SK-MEL-5 melanoma
UACC-62 melanoma = tested on: UACC-62 melanoma
LOX IMVI melanoma = tested on: LOX IMVI melanoma
SK-MEL-28 melanoma = tested on: SK-MEL-28 melanoma
SK-MEL-2 melanoma = tested on: SK-MEL-2 melanoma
EKVX NSCLC = tested on: EKVX NSCLC
SN12C renal = tested on: SN12C renal
UO-31 renal = tested on: UO-31 renal
TK-10 renal = tested on: TK-10 renal
ACHN renal = tested on: ACHN renal
CAKI-1 renal = tested on: CAKI-1 renal
A498 renal = tested on: A498 renal
CCRF-CEM leukemia = tested on: CCRF-CEM leukemia
MOLT-4 leukemia = tested on: MOLT-4 leukemia

Measured: growth

COc1ccc(OC)c(Nc2nnc(-c3cc(OC)c(OC)c(OC)c3)o2)c1
inactive: HCT-15 colon 99% | HT29 colon 86.8% | SNB-75 CNS 101% | SNB-19 CNS 96.7% | U251 CNS 105% | PC-3 prostate 98.6% | SK-MEL-5 melanoma 93.9% | UACC-62 melanoma 87.8% | LOX IMVI melanoma 97.9% | SK-MEL-28 melanoma 102% | SK-MEL-2 melanoma 99.7% | EKVX NSCLC 99.8% | SN12C renal 89.5% | UO-31 renal 89.6% | TK-10 renal 103% | ACHN renal 105% | CAKI-1 renal 100% | A498 renal 89.9% | CCRF-CEM leukemia 121% | MOLT-4 leukemia 84.1%

CCOc1ncc([N+](=O)[O-])c(OCC)n1
inactive: HCT-15 colon 104% | HT29 colon 121% | SNB-75 CNS 97% | SNB-19 CNS 104% | U251 CNS 109% | PC-3 prostate 88.1% | SK-MEL-5 melanoma 99.9% | UACC-62 melanoma 95.9% | LOX IMVI melanoma 101% | SK-MEL-28 melanoma 105% | SK-MEL-2 melanoma 103% | EKVX NSCLC 122% | SN12C renal 91.8% | UO-31 renal 106% | TK-10 renal 115% | ACHN renal 106% | CAKI-1 renal 116% | A498 renal 111% | CCRF-CEM leukemia 101% | MOLT-4 leukemia 90.9%

CCN(CC)CCn1c2ccc(OC)cc2c2sc3cc(O)ccc3c(=O)c21
active: LOX IMVI melanoma -30.4% | ACHN renal 4.69% | MOLT-4 leukemia 8.27%
inactive: HCT-15 colon 18.7% | HT29 colon 15.1% | SNB-75 CNS 78.8% | SNB-19 CNS 25.8% | U251 CNS 27.4% | PC-3 prostate 32% | SK-MEL-5 melanoma 76.1% | UACC-62 melanoma 54.8% | SK-MEL-28 melanoma 68.8% | SK-MEL-2 melanoma 61.2% | EKVX NSCLC 47.3% | SN12C renal 23.6% | UO-31 renal 23.9% | TK-10 renal 82.2% | CAKI-1 renal 58.1% | A498 renal 43.8% | CCRF-CEM leukemia 13.9%

O=S(Nc1ccccc1)c1ccc(Cl)cc1 (stereo not given)
inactive: HCT-15 colon 109% | HT29 colon 102% | SNB-75 CNS 83.2% | SNB-19 CNS 96.8% | U251 CNS 95.1% | PC-3 prostate 89.8% | SK-MEL-5 melanoma 99.8% | UACC-62 melanoma 90.4% | LOX IMVI melanoma 100% | SK-MEL-28 melanoma 107% | SK-MEL-2 melanoma 95.2% | EKVX NSCLC 102% | SN12C renal 102% | UO-31 renal 85.7% | TK-10 renal 103% | ACHN renal 94.5% | CAKI-1 renal 95.5% | A498 renal 95.8% | CCRF-CEM leukemia 95.7% | MOLT-4 leukemia 85.7%

Cc1cccc(NC(=O)Cn2cc(CN3CCN(c4ccnc5cc(Cl)ccc45)CC3)nn2)c1
inactive: HCT-15 colon 88.8% | HT29 colon 98.5% | SNB-75 CNS 75% | SNB-19 CNS 89.6% | U251 CNS 93% | PC-3 prostate 63.3% | SK-MEL-5 melanoma 68.8% | UACC-62 melanoma 73% | LOX IMVI melanoma 81.6% | SK-MEL-28 melanoma 102% | SK-MEL-2 melanoma 108% | EKVX NSCLC 87.7% | SN12C renal 93.8% | UO-31 renal 65.7% | TK-10 renal 102% | ACHN renal 82.9% | CAKI-1 renal 72.7% | A498 renal 84.3%
active: CCRF-CEM leukemia -32.9% | MOLT-4 leukemia 5.76%

CCN(CC)C(=O)CC1=C(C)/C(=C/c2[nH]c(-c3ccc[nH]3)cc2OC)N=C1C
active: HCT-15 colon 1.25% | PC-3 prostate 3.87% | SK-MEL-5 melanoma -59.3% | UACC-62 melanoma -51.8% | LOX IMVI melanoma -58.8% | SK-MEL-2 melanoma -36.1% | UO-31 renal -59.3% | ACHN renal 1.61% | CAKI-1 renal -8.05% | A498 renal -8.32%
inactive: HT29 colon 12.4% | SNB-75 CNS 14.2% | SNB-19 CNS 42.4% | U251 CNS 23.9% | SK-MEL-28 melanoma 25.6% | EKVX NSCLC 32.7% | SN12C renal 29.1% | TK-10 renal 28.2% | CCRF-CEM leukemia 25.8% | MOLT-4 leukemia 12.4%

C=C(C)[C@@H]1CC[C@]2(COC3CCCCO3)CC[C@]3(C)[C@H](CC[C@@H]4[C@@]5(C)C=C(C=O)C(=O)C(C)(C)[C@@H]5CC[C@]43C)[C@@H]12 (stereo not given in full)
active: HCT-15 colon -30% | HT29 colon -54.2% | SNB-75 CNS -16.3% | SNB-19 CNS -71.4% | U251 CNS -73.6% | PC-3 prostate -57.7% | SK-MEL-5 melanoma -97.5% | UACC-62 melanoma -74.9% | LOX IMVI melanoma -88.9% | SK-MEL-28 melanoma -68.7% | SK-MEL-2 melanoma -40.9% | EKVX NSCLC -60% | SN12C renal -48.8% | UO-31 renal -86.8% | TK-10 renal -82.5% | ACHN renal -59.2% | CAKI-1 renal -40.8% | A498 renal -95% | CCRF-CEM leukemia -34.9% | MOLT-4 leukemia 3.64%

COC1C(O)CC(OC2CC(OC3CC(O[C@@H]4C(=O)c5c(cc6cc(OC7CC(OC8CC(O)C(O)C(C)O8)C(O)C(C)O7)c(C)c(O)c6c5O)CC4[C@H](OC)[C@@H](O)C(C)=O)OC(C)C3O)OC(C)C2O)OC1C (stereo not given in full)
active: HT29 colon -16.9% | SNB-75 CNS -17.6% | U251 CNS 7.11% | SK-MEL-5 melanoma -65.2% | UACC-62 melanoma -20.9% | LOX IMVI melanoma -25.2% | SK-MEL-28 melanoma -13.9% | SK-MEL-2 melanoma -37.7% | UO-31 renal 0.176% | TK-10 renal -1.06% | ACHN renal 0.949% | A498 renal -78.8% | MOLT-4 leukemia -2.23%
inactive: HCT-15 colon 28% | SNB-19 CNS 16.4% | PC-3 prostate 16.9% | EKVX NSCLC 19.8% | SN12C renal 17% | CAKI-1 renal 29.3% | CCRF-CEM leukemia 16.6%

Cc1cn(C)cn1
inactive: HCT-15 colon 99% | HT29 colon 98.7% | SNB-75 CNS 98.7% | SNB-19 CNS 107% | U251 CNS 98% | PC-3 prostate 93.9% | SK-MEL-5 melanoma 112% | UACC-62 melanoma 105% | LOX IMVI melanoma 94.6% | SK-MEL-28 melanoma 109% | SK-MEL-2 melanoma 103% | EKVX NSCLC 105% | SN12C renal 105% | UO-31 renal 82.5% | TK-10 renal 95.9% | ACHN renal 108% | CAKI-1 renal 88.7% | A498 renal 114% | CCRF-CEM leukemia 97.3% | MOLT-4 leukemia 105%

Cc1[nH]n(-c2cccc(Cl)c2)c(=O)c1/C=C1\C=c2ccccc2=CC1=O
active: SNB-75 CNS -5.52% | U251 CNS -10.7% | SK-MEL-5 melanoma -82.5% | LOX IMVI melanoma -79.4% | ACHN renal -36.1%
inactive: HCT-15 colon 49.9% | HT29 colon 13.5% | SNB-19 CNS 31.4% | PC-3 prostate 33% | UACC-62 melanoma 82.7% | SK-MEL-28 melanoma 51.1% | SK-MEL-2 melanoma 38.1% | EKVX NSCLC 51.3% | SN12C renal 23.6% | UO-31 renal 66.6% | TK-10 renal 17.2% | CAKI-1 renal 35% | A498 renal 107% | CCRF-CEM leukemia 36.3% | MOLT-4 leukemia 44.2%

N#Cc1nn(-c2cc(=O)[nH]c3ccc(Br)cc23)c(N)c1C#N
active: PC-3 prostate -86.9% | CCRF-CEM leukemia -32% | MOLT-4 leukemia -16.1%
inactive: HCT-15 colon 99.3% | HT29 colon 94.8% | SNB-75 CNS 87.3% | SNB-19 CNS 105% | U251 CNS 106% | SK-MEL-5 melanoma 101% | UACC-62 melanoma 86.6% | LOX IMVI melanoma 102% | SK-MEL-28 melanoma 101% | SK-MEL-2 melanoma 103% | EKVX NSCLC 87.5% | SN12C renal 87.3% | UO-31 renal 65.7% | TK-10 renal 110% | ACHN renal 91% | CAKI-1 renal 90.5% | A498 renal 105%

CCN1C(=O)N(CC)C2C1NN=c1s/c(=C\c3ccc(OC)cc3)c(=O)n12 (stereo not given)
inactive: HCT-15 colon 10.3% | SNB-75 CNS 23% | SNB-19 CNS 26.9% | PC-3 prostate 26.5% | UACC-62 melanoma 23.9% | LOX IMVI melanoma 17.1% | SK-MEL-28 melanoma 56.4% | SK-MEL-2 melanoma 34.5% | EKVX NSCLC 51.9% | SN12C renal 24.9% | UO-31 renal 39.3% | TK-10 renal 66.2% | ACHN renal 28.5% | CAKI-1 renal 25.5% | A498 renal 11.8% | MOLT-4 leukemia 14%
active: HT29 colon 3.44% | U251 CNS 7.45% | SK-MEL-5 melanoma -10.8% | CCRF-CEM leukemia 9.06%

COc1ccc2c(c1)c(-c1nc(-c3ccc4ccccc4c3)cs1)cn2C
inactive: HCT-15 colon 73% | HT29 colon 51.3% | SNB-75 CNS 109% | SNB-19 CNS 99.8% | U251 CNS 91% | PC-3 prostate 87.1% | SK-MEL-5 melanoma 94.5% | UACC-62 melanoma 91.3% | LOX IMVI melanoma 86% | SK-MEL-28 melanoma 89.6% | SK-MEL-2 melanoma 108% | EKVX NSCLC 85.8% | SN12C renal 93.6% | UO-31 renal 70.6% | TK-10 renal 102% | ACHN renal 87.4% | CAKI-1 renal 83.6% | A498 renal 86.8% | CCRF-CEM leukemia 88.7% | MOLT-4 leukemia 84%

CC(C)(C)c1ccc(C(=O)N/N=C/c2ccc(O)cc2O)cc1
inactive: HCT-15 colon 14.1% | HT29 colon 26.4% | SNB-75 CNS 37.6% | SNB-19 CNS 28.4% | U251 CNS 19.6% | PC-3 prostate 34.9% | SK-MEL-28 melanoma 27.8% | SK-MEL-2 melanoma 38.3% | EKVX NSCLC 21.5% | SN12C renal 23.3% | UO-31 renal 12.2% | TK-10 renal 40.1% | ACHN renal 15.2% | CAKI-1 renal 15% | A498 renal 13.6% | MOLT-4 leukemia 13.3%
active: SK-MEL-5 melanoma -46.1% | UACC-62 melanoma 4.25% | LOX IMVI melanoma 2.62% | CCRF-CEM leukemia 9.83%
